Laboratory results as given in PubChem BioAssay AID1159580 (chemical genetic matrix, 2015).
Among all 5,500 compounds or so, about 2,000 (36%) were called active. About 18% were inconclusive and are not listed. Cut-off read from the data, not from the text of the source: active = normalized growth mostly below about 0.91 (no sharp cut-off); inconclusive = no clear call, values can overlap the other calls; inactive = mostly above about 0.92. This is one part of the list.

Experiment: chemical genetic growth profiling, strain panel (AID 1159580);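 note: tested at 20 µM; growth read once vehicle control cultures reached saturation at 30 °C; 1 = growth at the plate median or of vehicle wells; lower values mean less growth of the strain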
Details: growth OD

Measured: normalized growth

C[C@]12CCC(=O)C=C1CCC1C2C(=O)C[C@@]2(C)C1CC[C@]2(O)C(=O)CO (stereo partly drawn)
inactive: S. cerevisiae deletion strains, locus YJL187C, strain SWE1, hits give low values 1.01 | S. cerevisiae deletion strains, locus YJR043C, strain POL32, hits give low values 1 | S. cerevisiae deletion strains, locus YJR066W, strain TOR1, hits give low values 0.967 | S. cerevisiae deletion strains, locus YKL009W, strain mrt4, hits give low values 1.06 | S. cerevisiae deletion strains, locus YKL068W, hits give low values 1.01 | S. cerevisiae deletion strains, locus YKL085W, strain MDH1 (second series), hits give low values 0.994 | S. cerevisiae deletion strains, locus YKL085W, strain MDH1, hits give low values 0.994 | S. cerevisiae deletion strains, locus YKL160W, strain elf1, hits give low values 1 | S. cerevisiae deletion strains, locus YKR001C, strain vps1, hits give low values 0.998 | S. cerevisiae deletion strains, locus YKR026C, strain gcn3, hits give low values 0.99 | S. cerevisiae deletion strains, locus YKR091W, strain srl3, hits give low values 0.999 | S. cerevisiae deletion strains, locus YLL001W, strain dnm1, hits give low values 1.03 | S. cerevisiae deletion strains, locus YLL026W, hits give low values 1 | S. cerevisiae deletion strains, locus YLL041C, strain sdh2, hits give low values 1.01 | S. cerevisiae deletion strains, locus YLR027C, strain aat2, hits give low values 1.01 | S. cerevisiae deletion strains, locus YLR039C, strain RIC1, hits give low values 1.01 | S. cerevisiae deletion strains, locus YLR058C, strain SHM2, hits give low values 0.981 | S. cerevisiae deletion strains, locus YLR102C, strain apc9, hits give low values 0.995 | S. cerevisiae deletion strains, locus YLR113W, strain HOG1, hits give low values 0.951 | S. cerevisiae deletion strains, locus YLR221C, strain rsa3, hits give low values 1 | S. cerevisiae deletion strains, locus YLR258W, strain gsy2, hits give low values 1.01 | S. cerevisiae deletion strains, locus YLR262C, strain YPT6 (second series), hits give low values 0.995 | S. cerevisiae deletion strains, locus YLR262C, strain YPT6, hits give low values 1.03 | S. cerevisiae deletion strains, locus YLR268W, strain sec22, hits give low values 1.05 | S. cerevisiae deletion strains, locus YLR320W, strain mms22, hits give low values 0.988 | S. cerevisiae deletion strains, locus YLR330W, strain CHS5, hits give low values 1 | S. cerevisiae deletion strains, locus YLR342W, strain FKS1 (second series), hits give low values 1.03 | S. cerevisiae deletion strains, locus YLR342W, strain FKS1, hits give low values 0.992 | S. cerevisiae deletion strains, locus YLR357W, strain rsc2, hits give low values 0.993 | S. cerevisiae deletion strains, locus YLR370C, strain arc18, hits give low values 1.01 | S. cerevisiae deletion strains, locus YLR371W, strain rom2, hits give low values 1.01 | S. cerevisiae deletion strains, locus YLR384C, strain iki3, hits give low values 1 | S. cerevisiae deletion strains, locus YLR418C, strain cdc73, hits give low values 1.03 | S. cerevisiae deletion strains, locus YML016C, strain PPZ1, hits give low values 1 | S. cerevisiae deletion strains, locus YML032C, strain rad52, hits give low values 0.957 | S. cerevisiae deletion strains, locus YML120C, strain ndi1, hits give low values 1.02 | S. cerevisiae deletion strains, locus YML124C, strain tub3, hits give low values 1 | S. cerevisiae deletion strains, locus YMR058W, strain fet3, hits give low values 0.998 | S. cerevisiae deletion strains, locus YMR078C, strain ctf18, hits give low values 1 | S. cerevisiae deletion strains, locus YMR125W, strain sto1, hits give low values 1 | S. cerevisiae deletion strains, locus YMR129W, hits give low values 0.989 | S. cerevisiae deletion strains, locus YMR205C, strain PFK2, hits give low values 0.987 | S. cerevisiae deletion strains, locus YMR223W, strain ubp8, hits give low values 0.977 | S. cerevisiae deletion strains, locus YMR231W, strain pep5, hits give low values 1.01 | S. cerevisiae deletion strains, locus YMR263W, strain SAP30, hits give low values 1 | S. cerevisiae deletion strains, locus YMR307W, strain GAS1, hits give low values 1.03 | S. cerevisiae deletion strains, locus YNL067W, strain RPL9B, hits give low values 1 | S. cerevisiae deletion strains, locus YNL071W, strain lat1, hits give low values 1.01 | S. cerevisiae deletion strains, locus YNL183C, strain NPR1, hits give low values 0.926 | S. cerevisiae deletion strains, locus YNL209W, strain ssb2, hits give low values 1 | S. cerevisiae deletion strains, locus YNL233W, strain BNI4, hits give low values 0.994 | S. cerevisiae deletion strains, locus YNL248C, strain rpa49, hits give low values 1 | S. cerevisiae deletion strains, locus YNL250W, strain rad50, hits give low values 0.999 | S. cerevisiae deletion strains, locus YNL271C, strain bni1, hits give low values 1 | S. cerevisiae deletion strains, locus YNL298W, strain CLA4, hits give low values 1.02 | S. cerevisiae deletion strains, locus YNL307C, strain MCK1, hits give low values 1.01 | S. cerevisiae deletion strains, locus YNL322C, strain KRE1 (second series), hits give low values 1 | S. cerevisiae deletion strains, locus YNR049C, strain mso1, hits give low values 1.01 | S. cerevisiae deletion strains, locus YNR052C, strain pop2, hits give low values 1 | S. cerevisiae deletion strains, locus YOL012C, strain htz1 0.71 | S. cerevisiae deletion strains, locus YOL147C, strain pex11, hits give low values 1.01 | S. cerevisiae deletion strains, locus YOR001W, strain rrp6, hits give low values 1.01 | S. cerevisiae deletion strains, locus YOR061W, strain CKA2, hits give low values 1.01 | S. cerevisiae deletion strains, locus YOR069W, strain VPS5, hits give low values 1.01 | S. cerevisiae deletion strains, locus YOR070C, strain gyp1, hits give low values 1.01 | S. cerevisiae deletion strains, locus YOR080W, strain dia2, hits give low values 1 | S. cerevisiae deletion strains, locus YOR083W, strain WHI5, hits give low values 1 | S. cerevisiae deletion strains, locus YOR106W, strain vam3, hits give low values 1.01 | S. cerevisiae deletion strains, locus YOR136W, strain idh2, hits give low values 1.01 | S. cerevisiae deletion strains, locus YOR144C, strain elg1, hits give low values 1 | S. cerevisiae deletion strains, locus YOR184W, strain ser1, hits give low values 1.03 | S. cerevisiae deletion strains, locus YOR231W, strain MKK1, hits give low values 0.985 | S. cerevisiae deletion strains, locus YOR265W, strain rbl2, hits give low values 1.02 | S. cerevisiae deletion strains, locus YOR270C, strain vph1, hits give low values 1.04 | S. cerevisiae deletion strains, locus YOR290C, strain snf2, hits give low values 0.964 | S. cerevisiae deletion strains, locus YOR316C, strain cot1, hits give low values 1 | S. cerevisiae deletion strains, locus YPL051W, strain arl3, hits give low values 1.02 | S. cerevisiae deletion strains, locus YPL055C, strain LGE1, hits give low values 0.992 | S. cerevisiae deletion strains, locus YPL078C, strain atp4, hits give low values 1.01 | S. cerevisiae deletion strains, locus YPL106C, strain sse1, hits give low values 0.96 | S. cerevisiae deletion strains, locus YPL240C, strain hsp82, hits give low values 0.981 | S. cerevisiae deletion strains, locus YPL256C, strain CLN2, hits give low values 0.981 | S. cerevisiae deletion strains, locus YPR119W, strain clb2, hits give low values 1 | S. cerevisiae deletion strains, locus YPR141C, strain kar3, hits give low values 0.994 | S. cerevisiae deletion strains, locus YPR163C, strain tif3, hits give low values 0.996 | S. cerevisiae deletion strains, locus YPR167C, strain met16, hits give low values 1.01 | S. cerevisiae deletion strains, strain wtn01, hits give low values 1.05 | S. cerevisiae strains, strain wild type, hits give low values 0.995
